Data from PubChem BioAssay AID1159580 (chemical genetic matrix, 2015).
About 2,000 (36%) of roughly 5,500 compounds were called active. Not shown: some 18% with an inconclusive outcome. Cut-off read from the data, not from the text of the source: active = normalized growth mostly below about 0.91 (no sharp cut-off); inconclusive = no clear call, values can overlap the other calls; inactive = mostly above about 0.92. Some of the results follow.

Assay: chemical genetic growth profiling, strain panel (AID 1159580);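 note: tested at 20 µM; growth read once vehicle control cultures reached saturation at 30 °C; 1 = growth at the plate median or of vehicle wells; lower values mean less growth of the strain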
Settings: S. cerevisiae deletion strains, growth OD

Measured: normalized growth

COc1cccc(-c2cc(=O)c3ccc(OC)cc3o2)c1
active: locus YBR009C, strain hhf1, stronger effect = lower value 0.891 | locus YBR023C, strain chs3, stronger effect = lower value 0.897 | locus YDR392W, strain spt3, stronger effect = lower value 0.623 | locus YER110C, stronger effect = lower value 1.16 [resistant] | locus YER155C, strain BEM2 (second series), stronger effect = lower value 0.699 | locus YGL240W, strain doc1, stronger effect = lower value 0.837 | locus YGL253W, strain hxk2, stronger effect = lower value 0.903 | locus YGR229C, strain SMI1, stronger effect = lower value 0.722 | locus YHR030C, strain SLT2, stronger effect = lower value 0.82 | locus YHR079C, strain IRE1 (second series), stronger effect = lower value 1.08 [resistant] | locus YHR094C, strain hxt1, stronger effect = lower value 1.15 [resistant] | locus YHR142W, strain chs7, stronger effect = lower value 0.793 | locus YIR030C, strain dcg1, stronger effect = lower value 1.14 [resistant] | locus YJL095W, strain BCK1 (second series), stronger effect = lower value 0.916 | locus YJL095W, strain BCK1, stronger effect = lower value 0.656 | locus YKL009W, strain mrt4, stronger effect = lower value 0.828 | locus YKL068W, stronger effect = lower value 0.931 | locus YKL085W, strain MDH1 (second series), stronger effect = lower value 0.845 | locus YKL085W, strain MDH1, stronger effect = lower value 0.845 | locus YKR026C, strain gcn3, stronger effect = lower value 0.91 | locus YLR320W, strain mms22, stronger effect = lower value 0.824 | locus YML124C, strain tub3, stronger effect = lower value 1.13 [resistant] | locus YMR078C, strain ctf18, stronger effect = lower value 1.1 [resistant] | locus YMR205C, strain PFK2, stronger effect = lower value 0.871 | locus YNL071W, strain lat1, stronger effect = lower value 0.813 | locus YNL307C, strain MCK1, stronger effect = lower value 0.842 | locus YNR052C, strain pop2, stronger effect = lower value 1.14 [resistant] | locus YOL147C, strain pex11, stronger effect = lower value 1.08 [resistant] | locus YOR136W, strain idh2, stronger effect = lower value 1.18 [resistant] | locus YOR144C, strain elg1, stronger effect = lower value 1.18 [resistant] | locus YOR270C, strain vph1, stronger effect = lower value 0.71 | locus YOR290C, strain snf2, stronger effect = lower value 0.84 | locus YOR316C, strain cot1, stronger effect = lower value 1.1 [resistant] | locus YPL106C, strain sse1, stronger effect = lower value 0.84
inactive: locus YAL013W, strain DEP1, stronger effect = lower value 0.93 | locus YAL021C, strain ccr4, stronger effect = lower value 0.964 | locus YAL026C, strain drs2, stronger effect = lower value 0.936 | locus YAL030W, strain snc1, stronger effect = lower value 0.943 | locus YBL061C, strain skt5, stronger effect = lower value 0.929 | locus YBR021W, strain FUR4, stronger effect = lower value 0.942 | locus YBR171W, strain sec66, stronger effect = lower value 0.916 | locus YBR229C, strain ROT2, stronger effect = lower value 0.959 | locus YBR231C, strain swc5, stronger effect = lower value 0.922 | locus YBR279W, strain paf1, stronger effect = lower value 0.944 | locus YCL011C, strain gbp2, stronger effect = lower value 0.938 | locus YCL016C, strain dcc1, stronger effect = lower value 0.96 | locus YCL061C, strain MRC1, stronger effect = lower value 0.944 | locus YCL069W, strain vba3, stronger effect = lower value 0.947 | locus YCR088W, strain abp1, stronger effect = lower value 0.938 | locus YDL005C, strain med2, stronger effect = lower value 0.973 | locus YDL035C, strain GPR1, stronger effect = lower value 0.922 | locus YDL040C, strain nat1, stronger effect = lower value 0.948 | locus YDL074C, strain BRE1, stronger effect = lower value 0.837 | locus YDL101C, strain DUN1, stronger effect = lower value 0.954 | locus YDL134C, strain PPH21, stronger effect = lower value 0.978 | locus YDL185W, strain tfp1, stronger effect = lower value 0.978 | locus YDL192W, strain arf1, stronger effect = lower value 1.04 | locus YDR001C, strain nth1, stronger effect = lower value 0.935 | locus YDR069C, strain doa4, stronger effect = lower value 0.96 | locus YDR101C, strain arx1, stronger effect = lower value 1.04 | locus YDR137W, strain rgp1, stronger effect = lower value 0.929 | locus YDR150W, strain NUM1, stronger effect = lower value 0.951 | locus YDR159W, strain sac3, stronger effect = lower value 0.921 | locus YDR162C, strain NBP2, stronger effect = lower value 0.926 | locus YDR195W, strain ref2 1.05 | locus YDR297W, strain sur2, stronger effect = lower value 0.955 | locus YDR318W, strain mcm21, stronger effect = lower value 0.972 | locus YDR334W, strain swr1, stronger effect = lower value 0.943 | locus YDR335W, strain msn5, stronger effect = lower value 0.965 | locus YDR388W, stronger effect = lower value 1.04 | locus YDR502C, strain sam2, stronger effect = lower value 1.04 | locus YEL003W, strain gim4, stronger effect = lower value 0.962 | locus YEL037C, strain rad23, stronger effect = lower value 0.952 | locus YEL061C, strain CIN8 (second series), stronger effect = lower value 0.958 | locus YEL061C, strain CIN8, stronger effect = lower value 0.964 | locus YER015W, strain faa2, stronger effect = lower value 0.953 | locus YER016W, strain bim1, stronger effect = lower value 0.952 | locus YER111C, strain swi4, stronger effect = lower value 0.957 | locus YER155C, strain BEM2, stronger effect = lower value 1.06 | locus YER167W, strain BCK2, stronger effect = lower value 0.907 | locus YFR010W, strain ubp6, stronger effect = lower value 0.961 | locus YGL078C, strain dbp3, stronger effect = lower value 1.05 | locus YGL086W, strain mad1, stronger effect = lower value 0.934 | locus YGL167C, strain pmr1, stronger effect = lower value 0.938 | locus YGL173C, strain kem1, stronger effect = lower value 0.966 | locus YGL227W, strain vid30, stronger effect = lower value 0.946 | locus YGL248W, strain PDE1, stronger effect = lower value 0.946 | locus YGR078C, strain PAC10, stronger effect = lower value 0.945 | locus YGR135W, strain pre9, stronger effect = lower value 1.08 | locus YGR252W, strain gcn5, stronger effect = lower value 0.884 | locus YHR013C, strain ard1, stronger effect = lower value 0.852 | locus YHR027C, strain rpn1, stronger effect = lower value 0.968 | locus YHR129C, strain ARP1, stronger effect = lower value 1.03 | locus YHR200W, strain rpn10, stronger effect = lower value 1.04 | locus YIL066C, strain RNR3, stronger effect = lower value 0.961 | locus YIL073C, strain SPO22, stronger effect = lower value 0.834 | locus YIL125W, strain kgd1, stronger effect = lower value 0.964 | locus YJL092W, strain hpr5, stronger effect = lower value 0.954 | locus YJL115W, strain asf1, stronger effect = lower value 0.954 | locus YJL129C, strain trk1, stronger effect = lower value 0.95 | locus YJL134W, strain LCB3, stronger effect = lower value 0.965 | locus YJL154C, strain vps35, stronger effect = lower value 0.959 | locus YJL164C, strain tpk1, stronger effect = lower value 0.928 | locus YJL166W, strain qcr8, stronger effect = lower value 0.905 | locus YJL168C, strain set2, stronger effect = lower value 1.04 | locus YJL187C, strain SWE1 (second series), stronger effect = lower value 0.942 | locus YJL187C, strain SWE1, stronger effect = lower value 0.949 | locus YJR043C, strain POL32, stronger effect = lower value 0.866 | locus YJR075W, strain HOC1, stronger effect = lower value 0.994 | locus YKL160W, strain elf1, stronger effect = lower value 0.933 | locus YKL190W, strain CNB1, stronger effect = lower value 0.952 | locus YKR001C, strain vps1, stronger effect = lower value 1.06 | locus YKR091W, strain srl3, stronger effect = lower value 0.958 | locus YLL001W, strain dnm1, stronger effect = lower value 0.922 | locus YLL026W, stronger effect = lower value 0.94 | locus YLL041C, strain sdh2, stronger effect = lower value 0.951 | locus YLR027C, strain aat2, stronger effect = lower value 0.934 | locus YLR039C, strain RIC1, stronger effect = lower value 0.983 | locus YLR058C, strain SHM2, stronger effect = lower value 0.999 | locus YLR102C, strain apc9, stronger effect = lower value 1.03 | locus YLR221C, strain rsa3, stronger effect = lower value 0.91 | locus YLR258W, strain gsy2, stronger effect = lower value 0.93 | locus YLR262C, strain YPT6 (second series), stronger effect = lower value 0.916 | locus YLR262C, strain YPT6, stronger effect = lower value 0.989 | locus YLR268W, strain sec22, stronger effect = lower value 0.994 | locus YLR330W, strain CHS5, stronger effect = lower value 1.02 | locus YLR342W, strain FKS1 (second series), stronger effect = lower value 0.839 | locus YLR342W, strain FKS1, stronger effect = lower value 0.951 | locus YLR357W, strain rsc2, stronger effect = lower value 0.856 | locus YLR370C, strain arc18, stronger effect = lower value 0.948 | locus YLR371W, strain rom2, stronger effect = lower value 0.965 | locus YLR384C, strain iki3, stronger effect = lower value 0.962 | locus YLR418C, strain cdc73, stronger effect = lower value 0.948 | locus YML016C, strain PPZ1, stronger effect = lower value 0.998 | locus YML032C, strain rad52, stronger effect = lower value 0.954 | locus YML120C, strain ndi1, stronger effect = lower value 0.92 | locus YMR058W, strain fet3, stronger effect = lower value 0.938 | locus YMR125W, strain sto1, stronger effect = lower value 0.941 | locus YMR129W, stronger effect = lower value 0.971 | locus YMR223W, strain ubp8, stronger effect = lower value 1 | locus YMR231W, strain pep5, stronger effect = lower value 0.97 | locus YMR263W, strain SAP30, stronger effect = lower value 0.896 | locus YMR307W, strain GAS1, stronger effect = lower value 0.734 | locus YNL067W, strain RPL9B, stronger effect = lower value 0.944 | locus YNL128W, strain TEP1, stronger effect = lower value 1.02 | locus YNL153C, strain GIM3, stronger effect = lower value 0.997 | locus YNL209W, strain ssb2, stronger effect = lower value 0.977 | locus YNL233W, strain BNI4, stronger effect = lower value 0.942 | locus YNL248C, strain rpa49, stronger effect = lower value 0.927 | locus YNL250W, strain rad50, stronger effect = lower value 0.969 | locus YNL271C, strain bni1, stronger effect = lower value 0.938 | locus YNL298W, strain CLA4, stronger effect = lower value 0.924 | locus YNL322C, strain KRE1 (second series), stronger effect = lower value 0.959 | locus YNL322C, strain KRE1, stronger effect = lower value 0.958 | locus YNR049C, strain mso1, stronger effect = lower value 0.953 | locus YOL006C, strain TOP1, stronger effect = lower value 0.659 | locus YOL012C, strain htz1 0.755 | locus YOR001W, strain rrp6, stronger effect = lower value 0.94 | locus YOR061W, strain CKA2, stronger effect = lower value 0.951 | locus YOR069W, strain VPS5, stronger effect = lower value 0.958 | locus YOR070C, strain gyp1, stronger effect = lower value 0.942 | locus YOR080W, strain dia2, stronger effect = lower value 0.947 | locus YOR083W, strain WHI5, stronger effect = lower value 0.91 | locus YOR106W, strain vam3, stronger effect = lower value 0.922 | locus YOR184W, strain ser1, stronger effect = lower value 0.959 | locus YOR265W, strain rbl2, stronger effect = lower value 0.942 | locus YPL051W, strain arl3, stronger effect = lower value 0.932 | locus YPL055C, strain LGE1, stronger effect = lower value 0.873 | locus YPL078C, strain atp4, stronger effect = lower value 0.91 | locus YPL240C, strain hsp82, stronger effect = lower value 0.952 | locus YPL241C, strain CIN2, stronger effect = lower value 0.966 | locus YPR119W, strain clb2, stronger effect = lower value 1.03 | locus YPR141C, strain kar3, stronger effect = lower value 1 | locus YPR163C, strain tif3, stronger effect = lower value 1.03 | locus YPR167C, strain met16, stronger effect = lower value 1.04 | strain wtn01, stronger effect = lower value 1.05
